# Experimental data reported in ChEMBL document CHEMBL2218924, “A broad activity screen in support of a chemogenomic map for kinase signalling research and drug discovery” (Biochem J, 2013).
# Key:
# [1] = target: T1, Serine/threonine-protein kinase TBK1 (Homo sapiens) (UniProt Q9UHD2); conditions: at 10 µM
# T1 sequence (whole entry): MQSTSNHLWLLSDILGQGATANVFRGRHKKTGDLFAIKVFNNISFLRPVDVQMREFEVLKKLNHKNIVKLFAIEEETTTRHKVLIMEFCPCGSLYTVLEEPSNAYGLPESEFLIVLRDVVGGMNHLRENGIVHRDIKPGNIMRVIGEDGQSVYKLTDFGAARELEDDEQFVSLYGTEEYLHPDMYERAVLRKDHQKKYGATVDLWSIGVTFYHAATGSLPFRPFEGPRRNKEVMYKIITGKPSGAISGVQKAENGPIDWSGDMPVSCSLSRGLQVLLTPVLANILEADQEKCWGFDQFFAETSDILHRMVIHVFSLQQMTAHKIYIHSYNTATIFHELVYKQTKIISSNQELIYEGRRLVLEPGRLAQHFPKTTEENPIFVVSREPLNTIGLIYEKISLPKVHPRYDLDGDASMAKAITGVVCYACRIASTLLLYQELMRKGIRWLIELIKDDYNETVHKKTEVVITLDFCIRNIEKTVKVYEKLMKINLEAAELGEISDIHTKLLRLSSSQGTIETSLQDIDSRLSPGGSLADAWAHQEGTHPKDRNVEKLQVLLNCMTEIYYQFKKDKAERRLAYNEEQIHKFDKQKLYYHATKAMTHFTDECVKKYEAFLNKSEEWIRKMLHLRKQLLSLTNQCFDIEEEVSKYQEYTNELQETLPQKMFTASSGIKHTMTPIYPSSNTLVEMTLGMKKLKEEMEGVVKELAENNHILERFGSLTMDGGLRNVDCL
# [2] = target: T2, TGF-beta receptor type-1 (Homo sapiens) (UniProt P36897); conditions: at 1 µM
# T2 sequence (whole entry): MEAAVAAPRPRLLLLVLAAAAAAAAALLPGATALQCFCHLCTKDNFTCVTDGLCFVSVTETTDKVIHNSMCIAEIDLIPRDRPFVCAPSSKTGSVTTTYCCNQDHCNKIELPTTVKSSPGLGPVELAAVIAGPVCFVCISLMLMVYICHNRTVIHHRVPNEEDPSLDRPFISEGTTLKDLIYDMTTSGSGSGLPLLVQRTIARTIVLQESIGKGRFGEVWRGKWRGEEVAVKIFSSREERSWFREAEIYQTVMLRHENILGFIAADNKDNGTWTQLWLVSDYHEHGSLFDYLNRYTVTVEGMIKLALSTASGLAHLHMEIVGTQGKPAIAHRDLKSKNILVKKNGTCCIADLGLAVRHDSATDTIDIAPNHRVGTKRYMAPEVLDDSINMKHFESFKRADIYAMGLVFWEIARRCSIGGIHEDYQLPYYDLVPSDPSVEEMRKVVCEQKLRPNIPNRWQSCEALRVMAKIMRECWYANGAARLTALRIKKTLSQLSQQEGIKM
# [3] = target: T2, TGF-beta receptor type-1 (Homo sapiens); conditions: at 10 µM
# [4] = target: Insulin-like growth factor 1 receptor (Homo sapiens) (UniProt P08069); conditions: at 1 µM
# [5] = target: Insulin-like growth factor 1 receptor (Homo sapiens) (UniProt P08069); conditions: at 10 µM
# [6] = target: T3, Inhibitor of nuclear factor kappa-B kinase subunit alpha (Homo sapiens) (UniProt O15111); conditions: at 1 µM
# T3 sequence (whole entry): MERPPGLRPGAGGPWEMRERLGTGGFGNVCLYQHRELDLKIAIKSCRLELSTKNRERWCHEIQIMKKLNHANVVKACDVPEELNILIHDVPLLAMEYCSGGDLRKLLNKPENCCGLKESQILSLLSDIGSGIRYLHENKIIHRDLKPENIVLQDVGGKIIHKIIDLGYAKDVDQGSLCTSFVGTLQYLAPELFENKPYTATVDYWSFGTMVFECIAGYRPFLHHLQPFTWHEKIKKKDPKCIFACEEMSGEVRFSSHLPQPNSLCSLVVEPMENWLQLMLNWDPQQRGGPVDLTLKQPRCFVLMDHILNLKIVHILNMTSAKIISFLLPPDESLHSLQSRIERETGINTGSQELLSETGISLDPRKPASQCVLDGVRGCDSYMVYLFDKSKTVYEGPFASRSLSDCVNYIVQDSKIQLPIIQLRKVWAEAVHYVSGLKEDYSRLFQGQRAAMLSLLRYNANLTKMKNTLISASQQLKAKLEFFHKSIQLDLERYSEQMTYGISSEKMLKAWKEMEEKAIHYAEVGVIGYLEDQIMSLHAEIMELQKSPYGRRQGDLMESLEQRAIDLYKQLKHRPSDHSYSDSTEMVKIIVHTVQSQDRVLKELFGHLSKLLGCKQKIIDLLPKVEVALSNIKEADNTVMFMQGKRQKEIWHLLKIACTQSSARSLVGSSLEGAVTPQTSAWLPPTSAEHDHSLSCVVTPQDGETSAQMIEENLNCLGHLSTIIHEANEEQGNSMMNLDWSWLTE
# [7] = target: T3, Inhibitor of nuclear factor kappa-B kinase subunit alpha (Homo sapiens); conditions: at 10 µM
# [8] = target: T4, Inhibitor of nuclear factor kappa-B kinase subunit beta (Homo sapiens) (UniProt O14920); conditions: at 1 µM
# T4 sequence (whole entry): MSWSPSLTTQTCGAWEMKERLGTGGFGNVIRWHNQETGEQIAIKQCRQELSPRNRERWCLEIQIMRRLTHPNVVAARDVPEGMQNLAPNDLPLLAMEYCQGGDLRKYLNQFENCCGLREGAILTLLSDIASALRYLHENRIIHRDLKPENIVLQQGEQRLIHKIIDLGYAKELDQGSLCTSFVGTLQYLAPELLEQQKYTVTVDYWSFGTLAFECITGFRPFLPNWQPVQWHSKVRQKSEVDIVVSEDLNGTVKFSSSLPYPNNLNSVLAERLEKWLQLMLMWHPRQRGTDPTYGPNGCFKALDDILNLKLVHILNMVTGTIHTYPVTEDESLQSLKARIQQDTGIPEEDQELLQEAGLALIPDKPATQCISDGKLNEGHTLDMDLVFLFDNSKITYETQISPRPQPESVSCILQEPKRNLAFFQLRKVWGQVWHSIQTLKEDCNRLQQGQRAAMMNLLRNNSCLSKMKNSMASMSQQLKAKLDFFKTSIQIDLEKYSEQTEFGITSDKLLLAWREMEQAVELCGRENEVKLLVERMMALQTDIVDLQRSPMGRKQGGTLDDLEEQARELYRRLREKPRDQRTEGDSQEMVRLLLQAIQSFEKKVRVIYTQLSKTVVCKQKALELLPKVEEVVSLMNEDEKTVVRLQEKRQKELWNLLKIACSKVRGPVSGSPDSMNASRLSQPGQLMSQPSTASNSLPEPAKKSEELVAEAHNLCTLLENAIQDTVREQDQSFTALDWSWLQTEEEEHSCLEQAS
# [9] = target: T4, Inhibitor of nuclear factor kappa-B kinase subunit beta (Homo sapiens); conditions: at 10 µM
# [10] = target: Insulin receptor (Homo sapiens) (UniProt P06213); conditions: at 1 µM
# Sequence of Insulin receptor (Homo sapiens) (P06213 28-758 limits assumed): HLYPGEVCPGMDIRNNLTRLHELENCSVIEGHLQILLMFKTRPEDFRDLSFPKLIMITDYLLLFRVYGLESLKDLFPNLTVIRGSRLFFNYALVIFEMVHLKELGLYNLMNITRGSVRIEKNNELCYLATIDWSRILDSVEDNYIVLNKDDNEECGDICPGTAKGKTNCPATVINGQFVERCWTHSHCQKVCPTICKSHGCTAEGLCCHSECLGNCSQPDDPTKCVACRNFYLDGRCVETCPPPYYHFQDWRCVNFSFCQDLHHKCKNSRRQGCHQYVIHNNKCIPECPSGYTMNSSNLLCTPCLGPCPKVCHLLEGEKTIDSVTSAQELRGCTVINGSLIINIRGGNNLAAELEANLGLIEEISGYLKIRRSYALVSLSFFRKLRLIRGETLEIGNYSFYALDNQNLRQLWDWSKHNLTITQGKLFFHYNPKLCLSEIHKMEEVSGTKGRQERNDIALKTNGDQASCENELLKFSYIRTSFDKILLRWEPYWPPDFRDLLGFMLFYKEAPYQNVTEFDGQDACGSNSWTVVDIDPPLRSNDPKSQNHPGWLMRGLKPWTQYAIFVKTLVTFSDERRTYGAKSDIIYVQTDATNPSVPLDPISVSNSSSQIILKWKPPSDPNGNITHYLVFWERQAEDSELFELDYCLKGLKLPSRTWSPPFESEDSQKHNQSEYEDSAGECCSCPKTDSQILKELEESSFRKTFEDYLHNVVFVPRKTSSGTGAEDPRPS
# Sequence of Insulin receptor (Homo sapiens) (P06213 763-1382 limits assumed): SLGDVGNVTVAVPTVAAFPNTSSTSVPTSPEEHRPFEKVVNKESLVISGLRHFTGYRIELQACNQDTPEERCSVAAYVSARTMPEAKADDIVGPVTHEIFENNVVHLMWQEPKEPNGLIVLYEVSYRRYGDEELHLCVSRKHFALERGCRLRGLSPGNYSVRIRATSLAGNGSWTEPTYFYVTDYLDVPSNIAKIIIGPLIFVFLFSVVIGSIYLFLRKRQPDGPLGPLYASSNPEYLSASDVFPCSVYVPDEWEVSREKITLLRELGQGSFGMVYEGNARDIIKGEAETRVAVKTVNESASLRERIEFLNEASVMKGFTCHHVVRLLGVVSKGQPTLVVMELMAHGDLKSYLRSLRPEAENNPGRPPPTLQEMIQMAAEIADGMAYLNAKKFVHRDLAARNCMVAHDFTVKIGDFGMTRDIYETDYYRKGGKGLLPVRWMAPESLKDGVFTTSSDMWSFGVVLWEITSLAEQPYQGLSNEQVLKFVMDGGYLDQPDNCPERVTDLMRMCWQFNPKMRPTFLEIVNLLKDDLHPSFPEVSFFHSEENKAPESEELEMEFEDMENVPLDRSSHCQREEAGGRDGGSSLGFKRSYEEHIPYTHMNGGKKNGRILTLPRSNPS
# Sequence of Insulin-like growth factor 1 receptor (Homo sapiens) (P08069 31-736 limits assumed): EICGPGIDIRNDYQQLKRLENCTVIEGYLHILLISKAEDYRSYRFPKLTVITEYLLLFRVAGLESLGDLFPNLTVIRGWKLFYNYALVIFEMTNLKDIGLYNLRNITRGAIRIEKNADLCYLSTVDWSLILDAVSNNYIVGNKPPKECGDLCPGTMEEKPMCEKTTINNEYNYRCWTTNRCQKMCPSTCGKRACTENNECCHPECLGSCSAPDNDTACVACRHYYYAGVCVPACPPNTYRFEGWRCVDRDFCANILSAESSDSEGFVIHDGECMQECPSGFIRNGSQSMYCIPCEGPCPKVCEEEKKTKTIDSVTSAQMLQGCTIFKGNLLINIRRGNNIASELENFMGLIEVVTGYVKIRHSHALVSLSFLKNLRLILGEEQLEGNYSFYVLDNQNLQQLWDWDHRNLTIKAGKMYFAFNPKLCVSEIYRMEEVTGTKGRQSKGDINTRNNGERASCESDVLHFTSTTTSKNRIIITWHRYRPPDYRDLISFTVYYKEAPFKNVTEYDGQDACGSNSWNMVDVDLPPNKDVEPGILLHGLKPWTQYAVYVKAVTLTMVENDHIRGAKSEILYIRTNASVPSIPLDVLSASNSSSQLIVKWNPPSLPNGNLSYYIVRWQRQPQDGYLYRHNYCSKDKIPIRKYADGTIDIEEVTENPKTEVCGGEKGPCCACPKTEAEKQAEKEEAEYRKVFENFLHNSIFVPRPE
# Sequence of Insulin-like growth factor 1 receptor (Homo sapiens) (P08069 741-1367 limits assumed): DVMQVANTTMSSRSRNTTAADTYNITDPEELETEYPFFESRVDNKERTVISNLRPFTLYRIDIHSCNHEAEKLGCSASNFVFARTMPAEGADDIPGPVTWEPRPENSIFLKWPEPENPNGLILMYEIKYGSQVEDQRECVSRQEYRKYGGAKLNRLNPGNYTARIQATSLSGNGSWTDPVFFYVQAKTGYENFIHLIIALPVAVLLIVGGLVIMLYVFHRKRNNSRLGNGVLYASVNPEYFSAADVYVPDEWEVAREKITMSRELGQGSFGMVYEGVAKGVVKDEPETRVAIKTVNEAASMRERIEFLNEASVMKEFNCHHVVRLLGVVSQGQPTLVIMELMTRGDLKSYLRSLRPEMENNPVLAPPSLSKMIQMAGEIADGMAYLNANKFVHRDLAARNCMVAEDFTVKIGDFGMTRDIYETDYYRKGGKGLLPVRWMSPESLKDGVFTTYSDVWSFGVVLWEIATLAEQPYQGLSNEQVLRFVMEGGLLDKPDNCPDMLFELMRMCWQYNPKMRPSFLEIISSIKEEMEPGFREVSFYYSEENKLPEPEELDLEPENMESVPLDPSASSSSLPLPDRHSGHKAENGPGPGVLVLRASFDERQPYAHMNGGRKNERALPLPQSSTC
structure (smiles),measurement,setting,value
O=C(O)c1ccc2c3c1cccc3c(=O)n1c3ccccc3nc21,residual activity,[1],4%
same,residual activity,[2],111%
same,residual activity,[3],102%
same,residual activity,[4],113%
same,residual activity,[5],107%
same,residual activity,[6],109%
same,residual activity,[7],106%
same,residual activity,[8],112%
same,residual activity,[9],93%
same,residual activity,[10],117%
